In the library only some 1.6% were active in any assay of this set; here they are far more common.
KCNQ2 enhance = KCNQ2 (rat) channel potentiation. CHO-K1 KCNQ2, FluxOR thallium flux fluorescence; hits give high values. B-score at 10 µM. 310,000 compounds, 0.54% hits;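 active = fluorescence ratio B-score at least 3 SD of library B-scores, with initial fluorescence B-score within 3 of them, cut at about 5.3 in these data; same plate scores as AID 2156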;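 note: B-score of peak minus minimum over baseline fluorescence ratio after K+ and Tl+ stimulus; positive B-score means potentiation of KCNQ2 with more thallium influx and brighter signal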
KCNQ2 block = KCNQ2 (rat) channel inhibition. CHO-K1 KCNQ2, FluxOR thallium flux, 20 min; hits give low values. O88943. B-score at 10 µM. AID 2156. 310,000 compounds, 1.1% hits;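 active = fluorescence ratio B-score at most minus 3 library SDs, with starting brightness B-score within 2 library SDs, cut at about -5.5 in these data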
Numbers without * were called inactive; i = inactive; x = not tested or not shown.

SMILES | KCNQ2 enhance | KCNQ2 block
O=C(CN1C(=O)c2ccc([N+](=O)[O-])cc2C1=O)NCC1CCCO1 (stereo not given) | 0.18 | i
CC(C)n1cc(C(=O)N2CCCC(N3CCN(c4cccc(Cl)c4)CC3)C2)cn1 (stereo not given) | x | i
CC(=O)N1CCN(c2nc(CC(C)C)c3c(c2C#N)CCC3)CC1 | x | i
COc1ccc(C(=O)N/C(=C\c2ccccc2)C(=O)Nc2ccc(C(=O)NCC(=O)O)cc2)cc1 | 0.14 | i
CCOC(=O)c1cnc2cc(F)c(F)cc2c1N1CCOCC1 | 0.64 | i
CC(C)CNS(=O)(=O)c1ccc(CCC(=O)N2CCC(C(N)=O)CC2)cc1 | 0.47 | i
COc1ccc(O)c(C(=O)c2cc(C(=O)NCCc3ccccc3)c(=O)n(CCc3ccccc3)c2)c1 | x | i
CCOC(=O)c1c(NC(=S)NC)sc2c1CC(C)(C)SC2 | 11* | i
NS(=O)(=O)c1cccc(NC(=O)CNC(=O)CC23CC4CC(CC(C4)C2)C3)c1 | 1.4 | i
Cc1cc(C)n(C(C[N+](=O)[O-])c2ccc(Cl)cc2)n1 (stereo not given) | -10 | -10*
CCN1/C(=C/C=C/C=C/c2sc3ccccc3[n+]2CC)Sc2ccccc21 | -21 | -21*
Nc1nc2ccc(NC(=O)c3ccco3)cc2s1 | 0.58 | i
COc1cc(S(=O)(=O)N2CC(=O)Nc3ccccc32)ccc1NC(C)=O | x | i
CCCOC(=O)CSC1=C(C#N)C(c2ccccc2OCC)C(C#N)C(=O)N1 (stereo not given) | 1.9 | i
Cc1ccc2c(CN3CCCc4ccccc43)cc(=O)oc2c1C | x | i
CC(C)Cn1c([N+](=O)[O-])nc2c1c(=O)[nH]c(=O)n2C | x | i
COc1ccccc1N1CCN(C(=O)C(C)N(c2ccccc2)S(C)(=O)=O)CC1 (stereo not given) | -5.7 | -5.7*
O=C(CCS(=O)(=O)c1cc2c(cc1Cl)NC(=O)CO2)NCc1ccc(F)cc1 | 0.39 | i
Cc1ccc(C(=O)N2c3ccccc3N(Cc3ccccc3)C(=O)C2(C)C)cc1 | -5.6 | -5.6*
COc1ccccc1S(=O)(=O)Cc1ccc(C(=O)N2CCN(c3ccc(C)cc3)C(C)C2)o1 (stereo not given) | -6.6 | -6.6*
Cc1[nH]c(C)c(S(=O)(=O)NCc2ccc(F)cc2)c1C(=O)N1CCCCC1 | x | i
Cc1c(-c2ccc(OCc3ccccc3)cc2)nc2ccccc2c1C(=O)O | 0.66 | i
COc1ccc(CCNC(C(=O)Nc2cc(C)cc(C)c2)c2ccccc2)cc1 (stereo not given) | -8.1 | -8.1*
O=C(NN=C(Cc1ccccc1)Cc1ccccc1)c1ccc(F)cc1 | -5.6 | -5.6*
CN(C)S(=O)(=O)c1cccc(NC(=O)c2ccc(COc3ccccc3)cc2)c1 | -5.8 | -5.8*
SMILES | KCNQ2 enhance | KCNQ2 block
Cc1ccccc1C(=O)NNc1ccc(-c2csnn2)cc1 | x | i
C/C(=N\NC(=O)c1ccc2c(c1)OCO2)c1ccc(NC(=O)CCCC(=O)O)cc1 | x | i
COc1cccc(NC(=O)CSc2nc3c(sc4ccccc43)c(=O)n2CCCN2CCCC2)c1 | -6.7 | -6.7*
CNC(=O)COc1coc(CN2CCN(c3ccc(OC)cc3)CC2)cc1=O | x | i
CCn1c(SCC(=O)NC(C)c2ccccc2)nc2ccccc21 (stereo not given) | x | i
Cc1ccc(C(=O)O)cc1NC(=S)NC(=O)c1ccc([N+](=O)[O-])c(C)c1 | 1.9 | i
O=C(c1cc2c(s1)-c1ccccc1OC2)N1CCc2ccccc2C1 | -5.6 | -5.6*
O=C1c2cccc3c([N+](=O)[O-])ccc(c23)C(=O)N1c1ccc(Cl)cn1 | -7 | -7*
Cc1oc(-c2ccc(Cl)cc2)nc1CS(=O)CC(=O)NCc1ccccn1 (stereo not given) | 0.72 | i
Cc1cccc(C)c1NC(=O)CN(C)C(=O)c1ccccc1C(=O)N(C)Cc1ccccc1 | -6.6 | -6.6*
Cc1ccc(NC(=S)NNC(=O)C2CC2c2ccc(C)cc2)cc1 (stereo not given) | x | i
CC(C)c1ccc(S(=O)(=O)NC2CCS(=O)(=O)C2)cc1 (stereo not given) | x | i
O=C1NN(c2ccccc2)C(=O)/C1=C\c1coc2ccc(O)cc2c1=O | -5.7 | -5.7*
Cc1ccc(C(C)C)c(OCCN)c1 | 0.89 | i
CCN(CC(=O)Nc1ccc2c(c1)OCCO2)C(=O)COc1ccc(C)cc1 | x | i
COc1ccc(NC(=O)COC(=O)[C@@H](NC(=O)c2c(F)cccc2F)C(C)C)cc1 | 0.34 | i
COc1ccc(C(CNC(=O)c2oc3ccc(OC)cc3c2C)N2CCCC2)cc1 (stereo not given) | x | i
CC[C@@H]1CC=C[C@H]2[C@H]1C(=O)N(Cc1ccccc1)[C@H]2c1ccc2ccccc2c1 | -5.7 | -5.7*
Cc1ccc(CNC(=O)c2cn(C3CCCCC3)c(=O)c3c2c2ccccc2n3C)o1 | x | i
CCC(Sc1nc(C)cc(C)n1)C(=O)O (stereo not given) | 6.2* | i
C[C@@H]1CC=C[C@H]2[C@H]1C(=O)N(Cc1ccccc1)[C@H]2c1ccoc1 | x | i
Cc1ccc(CNc2nc(C)c(C(=O)N(C)C)s2)cc1 | x | i
O=c1c2ccccc2nc(-c2ccccc2)n1/N=C/c1ccc([N+](=O)[O-])cc1 | -7.6 | -7.6*
CCc1cccc2sc(N3CCN(C(=O)c4ccc([N+](=O)[O-])o4)CC3)nc12 | x | i
CC1OC(Oc2c(-c3cc(O)c(O)c(O)c3)oc3cc(O)cc(O)c3c2=O)C(O)C(O)C1O (stereo not given) | x | i
SMILES | KCNQ2 enhance | KCNQ2 block
C=CCn1c(C)cc(C(=O)CSc2nc3ccccc3[nH]2)c1C | -7.5 | -7.5*
FC(F)(F)c1nnc(Nc2ccc(Cl)cc2)s1 | 3.1 | i
CCC(C)n1c(=S)[nH]c2c(sc3ccc([N+](=O)[O-])cc32)c1=O (stereo not given) | 25* | i
Cc1c(C(=O)N2CCc3ccccc3C2)oc2ccccc12 | x | i
CCN(Cc1cnn(C)c1)C(=O)c1ccc2nc(Cc3cccc(Cl)c3)oc2c1 | x | i
CC1CCCC(C)N1CCCNC(=O)Cn1ncc2c3ccccc3n(C)c2c1=O (stereo not given) | x | i
COc1ccc(NC(=O)CC(CC(=O)O)c2cc(OC)c(OC)c(OC)c2)cc1 (stereo not given) | x | i
COc1cc(NC(=O)c2cccc3c2C(=O)N(C2CCCCC2)C3)cc(OC)c1OC | x | i
Cc1cc(Nc2ccccc2)n(-c2cccc(Cl)c2)n1 | -6 | -6*
Cc1cccc(NS(=O)(=O)c2cc3c(cc2C)n(C)c(=O)c(=O)n3C)c1 | 0.39 | i
O=C(Nc1ccccc1C(F)(F)F)c1c(F)cccc1Cl | x | i
COC(=O)C1CCN(C(=O)COC(=O)CCc2nc3ccccc3c(=O)[nH]2)CC1 | x | i
COc1ccc(-c2csc(NCc3ccco3)n2)cc1C | x | i
COc1ccc(S(=O)(=O)N2CCOC2CNC(=O)C(=O)NCCN2CCOCC2)cc1C (stereo not given) | x | i
CCNC(=O)COc1ccc(/C=N/NC(=O)c2cccnc2)cc1OC | 0.09 | i
CC1CCN(C(=O)Cn2nnc(-c3ccc(C(C)C)cc3)n2)CC1 | 2.4 | i

Screening data from PubChem BioAssay.
